Mcl1-Bid inh: Mcl-1/Bid binding inhibitors, primary screen, biochemical, TR-FRET, 1536-well. Induced myeloid leukemia cell differentiation protein Mcl-1 (Homo sapiens), Q07820. inhibition, % at 21.7 µM. TR-FRET Mcl-1/Bid-Dy647 peptide binding. actives 0.97% (n = 220,000). AID 1021, 2008;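 active = compounds that cut the binding signal by more than half at the single screening dose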;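 note: His-tagged Mcl-1 with europium anti-His antibody binding Bid BH3 peptide; 0% = Mcl-1 plus peptide wells and 100% = peptide-only wells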
Target sequence (Q07820 whole entry, looked up): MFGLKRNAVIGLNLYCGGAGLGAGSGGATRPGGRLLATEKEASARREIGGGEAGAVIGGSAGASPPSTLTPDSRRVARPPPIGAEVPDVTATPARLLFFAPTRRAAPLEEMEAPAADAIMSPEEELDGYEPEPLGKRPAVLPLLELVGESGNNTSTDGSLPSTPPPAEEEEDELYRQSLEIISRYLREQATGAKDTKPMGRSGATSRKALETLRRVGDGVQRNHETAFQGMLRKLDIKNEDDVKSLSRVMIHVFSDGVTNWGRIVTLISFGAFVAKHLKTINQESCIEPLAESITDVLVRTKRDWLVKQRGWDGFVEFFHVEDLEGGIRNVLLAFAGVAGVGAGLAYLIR
14-3-3 Bad PPI: inhibitors of 14-3-3 zeta/Bad binding, primary screen, biochemical, TR-FRET, bovine 14-3-3 zeta; TR-FRET 14-3-3zeta/Dy647-pBad peptide displacement, 1 h; inhibition, % at 21.7 µM; actives 0.71% (n = 220,000);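 active = inhibition above about 70%, limit read from the data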;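 note: 0% = full 14-3-3 plus peptide FRET controls and 100% = background without 14-3-3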
Target sequence (P63103 whole entry, looked up): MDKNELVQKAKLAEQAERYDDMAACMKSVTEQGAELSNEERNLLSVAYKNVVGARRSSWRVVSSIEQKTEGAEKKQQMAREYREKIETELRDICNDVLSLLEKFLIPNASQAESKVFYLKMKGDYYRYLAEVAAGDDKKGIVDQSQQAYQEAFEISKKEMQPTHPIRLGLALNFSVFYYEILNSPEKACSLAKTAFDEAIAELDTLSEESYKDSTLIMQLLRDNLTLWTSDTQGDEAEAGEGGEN
Arbovirus inh: antivirals against arbovirus infection, primary screen, cell-based, full library, 10K replicate subset | arbovirus infection cell-based antiviral screen | inhibition, % at 10 µM | actives 0.37% (n = 200,000) | AID 1251, 2008; in the data active = inhibition above about 30%
Bim-Mcl-1: inhibitors of Bim peptide binding to Mcl-1, primary screen, biochemical, bead-based flow cytometry, multiplex | Induced myeloid leukemia cell differentiation protein Mcl-1 (Homo sapiens), Q07820 | Bim peptide-Mcl-1 binding | inhibition, % at 10 µM | actives 0.1% (n = 190,000) | AID 1009, 2008; in the data active = inhibition above about 40%;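 note: 0% = no compound tracer wells and 100% = peptide blocker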
Mcl1 Noxa PPI: Mcl-1/Noxa binding inhibitors, primary screen, biochemical, TR-FRET, 1536-well; Induced myeloid leukemia cell differentiation protein Mcl-1 (Homo sapiens), Q07820; TR-FRET Mcl-1/Noxa peptide binding, 2 h; inhibition, % at 21.7 µM; actives 1.5% (n = 220,000); AID 1022, 2008;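 active = compounds that cut the protein-peptide binding signal by more than 50% relative to plate controls in a single-dose test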;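 note: His-tagged Mcl-1 with rhodamine Noxa BH3 peptide and terbium anti-His antibody; 0% = Mcl-1 plus Noxa peptide wells and 100% = peptide-only wells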
Numbers without * were called inactive; [ ] = dose if it differs, or a comment. The list is not random: actives were taken first. Their share in the collection is about 3%.

For COc1ccccc1NC(=O)CSc1nnnn1-c1ccc2c(c1)OCO2 the results were Mcl1-Bid inh 99.4*, 14-3-3 Bad PPI 4.5, Arbovirus inh -0.7, Bim-Mcl-1 -2.0 and Mcl1 Noxa PPI -0.5.
For O=c1c2c3c(sc2[nH]c(=S)n1Cc1ccco1)CCC3 the results were Mcl1-Bid inh -49.9, 14-3-3 Bad PPI 20.6 and Mcl1 Noxa PPI 76.0*.
Screening CCn1c(SCc2ccc(Cl)cc2Cl)nc2nc3c(cc2c1=O)CCCC3 returned Mcl1-Bid inh -18.3, 14-3-3 Bad PPI -4.7, Arbovirus inh -15.6, Bim-Mcl-1 0.0 and Mcl1 Noxa PPI 15.2.
Screening O=C(NCc1ccc(OC(F)(F)F)cc1)C1CC(c2c(Cl)cccc2Cl)=NO1 (centres undefined) returned Mcl1-Bid inh -8.5, 14-3-3 Bad PPI 2.8, Arbovirus inh -6.9, Bim-Mcl-1 0.0 and Mcl1 Noxa PPI -23.5.
Cc1cc(C(=O)OCC(=O)c2ccc3c(c2)NC(=O)CO3)c2ccccc2n1 was read as Mcl1-Bid inh 63.2*, 14-3-3 Bad PPI 21.6, Arbovirus inh 1.7, Bim-Mcl-1 0.0 and Mcl1 Noxa PPI 36.5.
Clc1ccc(OCCOCCN2CCCCC2)c(Br)c1 was read as Mcl1-Bid inh 62.4*, 14-3-3 Bad PPI 69.6, Arbovirus inh -16.5, Bim-Mcl-1 0.0 and Mcl1 Noxa PPI 33.8.
For O=C(Nc1ccccc1)c1snc2c(=O)[nH]cnc12 the results were Mcl1-Bid inh -4.2, 14-3-3 Bad PPI 2.4, Arbovirus inh -1.3, Bim-Mcl-1 16.0 and Mcl1 Noxa PPI -1.6.
`CC(=O)Nc1ccc(S(=O)(=O)NCC(CCC(=O)O)C(F)(F)F)cc1` (centres undefined) gave Mcl1-Bid inh -2.9, 14-3-3 Bad PPI 0.0, Arbovirus inh 15.9, Bim-Mcl-1 1.0 and Mcl1 Noxa PPI 60.0*.
`CC1=C(C)C(=O)N(c2ccccn2)C1=O` gave Mcl1-Bid inh -18.3, 14-3-3 Bad PPI -10.6, Arbovirus inh 5.3, Bim-Mcl-1 0.0 and Mcl1 Noxa PPI 17.3.
For NC(=O)c1cc([N+](=O)[O-])ccc1NCc1cccnc1 the results were Mcl1-Bid inh -5.8, 14-3-3 Bad PPI -8.4, Arbovirus inh 37.0*, Bim-Mcl-1 -2.0 and Mcl1 Noxa PPI -1.6.
Screening CCc1ccccc1NS(=O)(=O)c1ccc2[nH]cc(C(=O)NC3CCCC3)c(=O)c2c1 returned Mcl1-Bid inh 65.9*, 14-3-3 Bad PPI 25.7, Arbovirus inh -28.0, Bim-Mcl-1 -2.0 and Mcl1 Noxa PPI 71.7*.
CCOC(=O)c1ccc(Nc2nc(-c3cccnc3)nc3ccccc23)cc1 was read as Mcl1-Bid inh 46.3, 14-3-3 Bad PPI 75.1*[fluorescence artefact?], Arbovirus inh -13.6, Bim-Mcl-1 0.0 and Mcl1 Noxa PPI 35.0.
`COc1ccc(/C=N/OCC(=O)NC(c2ccccc2)c2ccccc2)cc1OC` gave Mcl1-Bid inh 3.6, 14-3-3 Bad PPI -2.9, Arbovirus inh 7.7, Bim-Mcl-1 -2.0 and Mcl1 Noxa PPI 10.4.
For Cc1ccc(-c2nnn(CC(=O)N(c3cnc4ccccc4c3)C(C(=O)NC3CCCC3)c3ccncc3)n2)o1 (centres undefined) the results were Mcl1-Bid inh 21.2, 14-3-3 Bad PPI 38.4, Arbovirus inh 9.7, Bim-Mcl-1 -2.0 and Mcl1 Noxa PPI 0.6.
For Oc1c(Cl)cc(Cl)cc1Sc1cc(Cl)cc(Cl)c1O the results were Mcl1-Bid inh 98.7*, 14-3-3 Bad PPI 78.6*, Arbovirus inh -43.0, Bim-Mcl-1 1.0 and Mcl1 Noxa PPI 117.1*.
O=c1oc(-c2cccs2)nc2sc3c(c12)CCCC3 was read as Mcl1-Bid inh -17.4, 14-3-3 Bad PPI 14.1, Arbovirus inh 34.4*, Bim-Mcl-1 27.0 and Mcl1 Noxa PPI 2.6.
For CNC(=O)/C(C#N)=C/c1c(N(Cc2ccccc2)Cc2ccccc2)nc2c(C)cccn2c1=O the results were Mcl1-Bid inh 30.4, 14-3-3 Bad PPI 15.4, Arbovirus inh -38.1, Bim-Mcl-1 90.0* and Mcl1 Noxa PPI -2.6.
`Cc1c2n(c3ccccc13)CC/C2=N\O` gave Mcl1-Bid inh 0.8, 14-3-3 Bad PPI 15.2 and Mcl1 Noxa PPI -10.2.
`Cc1ccc2nc(SC(C)C(=O)NC3CCCc4ccccc43)[nH]c2c1` (centres undefined) gave Mcl1-Bid inh 84.0*, 14-3-3 Bad PPI -5.2, Arbovirus inh 16.9, Bim-Mcl-1 -4.0 and Mcl1 Noxa PPI 10.6.
Screening COc1cc(C(=O)Nc2nnc(C)s2)c([N+](=O)[O-])cc1OC returned Mcl1-Bid inh -17.0, 14-3-3 Bad PPI 1.8 and Mcl1 Noxa PPI -3.4.
For COc1cccc(-c2nc(CS(=O)(=O)CC(=O)N3CCc4ccccc43)c(C)o2)c1 the results were Mcl1-Bid inh -8.8, 14-3-3 Bad PPI -1.4, Arbovirus inh -1.1, Bim-Mcl-1 -3.0 and Mcl1 Noxa PPI 10.4.
Cc1nn(-c2ccccc2)c(C)c1/C=N/n1c(-c2ccc(Cl)cc2)n[nH]c1=S was read as Mcl1-Bid inh 22.5, 14-3-3 Bad PPI 38.6, Arbovirus inh -19.5, Bim-Mcl-1 -6.0 and Mcl1 Noxa PPI 52.7*.
N#Cc1ccsc1NC(=O)CSc1ncn[nH]1 was read as Mcl1-Bid inh -18.9, 14-3-3 Bad PPI -2.9, Arbovirus inh 9.2, Bim-Mcl-1 0.0 and Mcl1 Noxa PPI 2.6.
C/C(=N\Nc1ncc(Cl)cc1Cl)c1ccccn1 was read as Mcl1-Bid inh -50.2, 14-3-3 Bad PPI 9.1, Arbovirus inh -19.0, Bim-Mcl-1 0.0 and Mcl1 Noxa PPI -43.4.
CCN(c1ccc(N=Cc2c(O)n(Cc3ccc(OC)cc3)c(=O)c3ccccc23)cc1)C(C)C was read as Mcl1-Bid inh -17.6, 14-3-3 Bad PPI -19.1, Arbovirus inh 10.9 and Mcl1 Noxa PPI 58.7*.
Screening CC(=O)Nc1ccc(S(=O)(=O)NC2(C(F)(F)F)C(=O)Nc3c2c(=O)[nH]c(=O)n3Cc2ccco2)cc1 (centres undefined) returned Mcl1-Bid inh -39.4, 14-3-3 Bad PPI 3.8, Arbovirus inh 4.0, Bim-Mcl-1 -7.0 and Mcl1 Noxa PPI 56.4*.
CO/N=C/NC(=O)c1ccc([N+](=O)[O-])c(CS(=O)(=O)c2ccc(Cl)cc2)c1 was read as Mcl1-Bid inh -6.9, 14-3-3 Bad PPI 30.2, Arbovirus inh -0.1, Bim-Mcl-1 -1.0 and Mcl1 Noxa PPI 65.5*.
COc1cc(/C=N/Nc2ccccc2C(F)(F)F)ccc1O was read as Mcl1-Bid inh -26.2, 14-3-3 Bad PPI -2.1, Arbovirus inh -6.6, Bim-Mcl-1 -1.0 and Mcl1 Noxa PPI 47.2.
Screening O=C(NCCN1CCNCC1)c1ccccn1 returned Mcl1-Bid inh 7.2, 14-3-3 Bad PPI 72.5*, Arbovirus inh 6.0, Bim-Mcl-1 0.0 and Mcl1 Noxa PPI 28.5.

Screening results as filed in PubChem.
